The results in this text go back to the supplement of paper PMC6522484.

Test [1] relates to DLD1. Description: cell viability (CellTiter-Glo) relative to plate median (fraction of plate median); higher = more viable cells. Particulars: 5 µM; treatment time 24 h; reporter: 7TFP. Put shortly: (§1)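 After seeding in 384-well plates, colorectal cancer cell lines carrying stable lentiviral TCF/Wnt firefly luciferase reporters (7TFP or TCF4/Wnt) were left 24 h. Library compounds were then added at a final 5 µM for 24 h. A Tecan F500 reader measured firefly luciferase or CellTiterGlo luminescence on parallel plates, with each well normalised to the plate median by webcellHTS2 (additive, no log transformation), and two independent replicates averaged.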
Background: Cellular ATP, detected with luciferase, serves as a proxy for viable cell number.

In the next test the test system is HCT116. The description is as above. To be noted: 5 µM; treatment time 24 h; reporter: TCF4/Wnt. Put shortly: as §1
For test [2], the system named is SW480. Described as above. To be noted: 5 µM; treatment time 24 h; reporter: 7TFP. Put shortly:
as §1

Test [3] has as its system DLD1. Description: TCF/Wnt firefly luciferase reporter signal relative to plate median (fraction of plate median); higher = higher Wnt reporter signal. To be noted: 5 µM; treatment time 24 h; reporter: 7TFP. In short, it runs like this:
as §1

Test [4] relates to SW480. The test is described as above. To be noted: 5 µM; treatment time 24 h; reporter: 7TFP. Put shortly:
as §1

± gives the standard deviation of the averaged measurements.

In the case of `CC[C@@]1(O)C[C@H](O)c2c(cc3c(c2O)C(=O)c2c(O)ccc(O)c2C3=O)[C@H]1C(=O)OC`, the cell viability in the test on DLD1 [1] was determined as 1.02 ± 0.067; with HCT116 it was 1.05 ± 0.035; with SW480 [2], 1.01 ± 0.03. Also, the figures for the “TCF/Wnt firefly luciferase reporter signal” value in the test with DLD1 [3] and in the test with SW480 [4] were 1.08 ± 0.021 and 0.908 ± 0.12, respectively.
The matching figures for `CC1(C)C2C[C@@H](O)[C@]3(C)C(CC[C@@]4(C)[C@H](c5ccoc5)OC(=O)[C@H]5O[C@]543)[C@@]2(C)[C@@H](O)C[C@H]1O` (stereo not given in full): 1.02 ± 0.071, 0.963 ± 0.081, 0.989 ± 0.0057, 1.07 ± 0.18 and 0.936 ± 0.055.
For the molecule `C/C=C(/C)C(=O)O[C@H]1CC[C@@]2(C)[C@@H]3CC[C@H]4[C@]5(O)C[C@H](O)[C@@]6(O)[C@@H](CN7C[C@@H](C)CC[C@H]7[C@@]6(C)O)[C@]5(O)C[C@@]42O[C@]13O`, the cell viability with DLD1 [1] was 0.994 ± 0.037; in the test on HCT116, 0.995 ± 0.021; in the test on SW480 [2], 0.946 ± 0.017. Moreover, the results for the “TCF/Wnt firefly luciferase reporter signal” value with DLD1 [3] and in the test on SW480 [4] were 0.952 ± 0.036 and 0.9235 ± 0.0078, respectively.
For the molecule `COc1ccc2[nH]cc(CCN)c2c1`, the cell viability in the test with DLD1 [1] was 1.09 ± 0.078; in the test on HCT116 it was 1.06 ± 0.086; in the test with SW480 [2] it was 1.04 ± 0.093. The “TCF/Wnt firefly luciferase reporter signal” value in the test on DLD1 [3] came out at 0.924 ± 0.095; with SW480 [4] it was 1.06 ± 0.014.
As for `C=C(C)[C@H]1Cc2c(ccc3c2O[C@@H]2COc4cc(OC)c(OC)cc4[C@@H]2C3=O)O1`, the cell viability in the test on DLD1 [1] worked out at 0.851 ± 0.054; with HCT116, 0.637 ± 0.11; with SW480 [2], 1.01 ± 0.05. Moreover, the “TCF/Wnt firefly luciferase reporter signal” value in the test with DLD1 [3] came to 0.738 ± 0.04; in the test with SW480 [4], 0.753 ± 0.17.
For `CN1CCc2cc3c(cc2[C@H]1[C@@H]1OC(=O)c2c1ccc1c2OCO1)OCO3` the same measures were 1.06 ± 0.014, 1.07 ± 0.13, 1.05 ± 0.05, 0.9 ± 0.011 and 1.045 ± 0.0071.
The matching figures for `CC(=O)O[C@@H]1C[C@@]2(C)[C@H](c3ccoc3)C[C@H]3O[C@]32[C@]2(C)C(=O)C(O)=C3C(C)(C)C(=O)C=C[C@]3(C)[C@@H]12`: 0.901 ± 0.044, 0.824 ± 0.14, 1.09 ± 0.12, 0.888 ± 0.03 and 0.831 ± 0.19.
In the case of `CC[N+]1(C)CCCC(OC(=O)C(O)(c2ccccc2)c2ccccc2)C1` (stereo not given), the values for the cell viability in the test with DLD1 [1], with HCT116 and in the test on SW480 [2] were 0.945 ± 0.0014, 0.949 ± 0.087 and 0.933 ± 0.091, respectively. Besides, the “TCF/Wnt firefly luciferase reporter signal” value with DLD1 [3] is 0.857 ± 0.0071; in the test with SW480 [4], 0.958 ± 0.06.
Take `O=C1NC(=O)C(=O)C(=O)N1`: the cell viability was 1.01 ± 0.057 with DLD1 [1], 0.935 ± 0.063 with HCT116 and 0.945 ± 0.014 in the test with SW480 [2]. In addition, the “TCF/Wnt firefly luciferase reporter signal” value with DLD1 [3] was 0.829 ± 0.03; in the test on SW480 [4] it was 0.901 ± 0.064.
The matching figures for `COc1c2c(cc3c1OCO3)CC[N+](C)=C2`: 0.978 ± 0.046, 0.945 ± 0.072, 0.991 ± 0.07, 1 ± 0.036 and 1.075 ± 0.0071.
For `CC(Cc1ccc(O)cc1)NCC(O)c1cc(O)cc(O)c1` (stereo not given) the same measures were 1.04 ± 0.068, 1.1 ± 0.099, 0.967 ± 0.012, 0.9645 ± 0.0035 and 0.945 ± 0.013.
As to `Cc1ccc(/N=C/N(C)/C=N/c2ccc(C)cc2C)c(C)c1`, the results for the cell viability with DLD1 [1], with HCT116 and in the test on SW480 [2] were 1.01 ± 0.021, 0.988 ± 0.074 and 0.975 ± 0.036, respectively. The figures for the “TCF/Wnt firefly luciferase reporter signal” value in the test with DLD1 [3] and with SW480 [4] were 1.1 ± 0.057 and 0.927 ± 0.12, respectively.
For `COC(=O)C(c1ccccc1)C1CCCCN1` (stereo not given) the same measures were 1.025 ± 0.0071, 1.05 ± 0.064, 1.01 ± 0.035, 1.03 ± 0.021 and 1.04 ± 0.088.
On to `Oc1ccc(Cl)cc1Cc1cc(Cl)ccc1O`, for which the cell viability is 0.881 ± 0.12 with DLD1 [1], 0.868 ± 0.0092 in the test with HCT116 and 1.03 ± 0.035 in the test on SW480 [2]. The figures for the “TCF/Wnt firefly luciferase reporter signal” value in the test on DLD1 [3] and with SW480 [4] were 0.883 ± 0.17 and 0.953 ± 0.081, respectively.
For `Cc1cc(O)ccc1Cl` the same measures were 1.04 ± 0.035, 0.994 ± 0.023, 1.02 ± 0.028, 0.941 ± 0.015 and 0.834 ± 0.069.
